KAT2A inh = blocks human GCN5L2 histone acetyltransferase | Q92830 | GCN5L2 HAT assay, ThioGlo1 CoA-SH fluorescence | Potency, µM (top dose mostly 58.9 µM), for the others: top-dose activity change, negative = inhibition, usual class: inhibitors | 390,000 compounds, 0.21% hits
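Preincubate 20nM GCN5L2 with compound 15 min, RT → add 50uM ThioGlo1 + 75uM H3(1-25) + 70uM acetyl-CoA → read fluorescence 0 and 20 min. Primary qHTS; fluorescent artifacts likely.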
GLS inh = glutaminase GLS (human) inhibition | AID 624170 | O94925 | Potency, µM (series often up to 45.5 µM), for inactives: at the highest dose activity change, negative = inhibition, most hits filed as inhibitors | 410,000 compounds, 0.21% hits | GLS enzymatic activity, qHTS titration
Target sequence (O94925 whole entry, looked up): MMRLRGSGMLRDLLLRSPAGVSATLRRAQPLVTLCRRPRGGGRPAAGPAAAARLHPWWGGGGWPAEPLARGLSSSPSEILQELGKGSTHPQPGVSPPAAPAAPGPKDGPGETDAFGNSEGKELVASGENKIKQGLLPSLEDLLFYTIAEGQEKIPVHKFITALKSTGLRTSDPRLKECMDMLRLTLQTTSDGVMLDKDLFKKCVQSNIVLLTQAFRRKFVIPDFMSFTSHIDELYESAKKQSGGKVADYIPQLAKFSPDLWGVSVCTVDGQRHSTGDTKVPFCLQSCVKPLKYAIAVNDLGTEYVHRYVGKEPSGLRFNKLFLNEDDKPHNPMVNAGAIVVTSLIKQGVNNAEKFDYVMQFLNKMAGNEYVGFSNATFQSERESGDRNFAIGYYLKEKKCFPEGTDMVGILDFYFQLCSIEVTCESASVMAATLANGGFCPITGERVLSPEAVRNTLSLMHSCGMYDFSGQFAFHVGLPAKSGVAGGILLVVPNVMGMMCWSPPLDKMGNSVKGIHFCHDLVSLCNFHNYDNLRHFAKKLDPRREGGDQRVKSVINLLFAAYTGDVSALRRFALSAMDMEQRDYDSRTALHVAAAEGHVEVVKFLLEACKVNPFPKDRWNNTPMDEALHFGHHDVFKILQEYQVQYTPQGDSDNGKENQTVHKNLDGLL
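Assay buffer: 45 mM KH2PO4 pH 8.2, 0.02% Tween-20. hKGA acts on L-glutamine (1 mM solution added); product glutamate is reported by an oxidase/peroxidase Amplex Red coupling, with fluorescence taken at baseline and 30 min.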
TrxR1 substrate = rat thioredoxin reductase 1 substrate activity; O89049; AID 588456; Potency, µM (highest dose often 114 µM), without a hit: at the top dose activity change, negative = substrate turnover; 390,000 compounds, 0.01% hits; purified TrxR1 substrate turnover, NADPH consumption readout; further: nearly all actives have a fitted effect of over 50% in size
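Rat TrxR1, dispensed at 90 nM, was prereduced with 400 uM NADPH (final) for 5 min at ~22 deg C, then incubated with compound 15 min before 400 uM selenite. A first-read NADPH fluorescence drop versus no-compound background flagged substrates.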
Sfp PPTase inh = blocks B. subtilis Sfp PPTase activity; Q9F4F7; Biochemical Sfp PPTase activity, qHTS; Potency, µM, without a hit: largest response in the series, negative = inhibition, usual class: inhibitors; 310,000 compounds, 3.5% hits;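 further: the enzyme is Sfp with the accession as filed and its product quenches rhodamine fluorescence; 0% = enzyme reaction without inhibitor and -100% = no enzyme wells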
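Compounds were incubated with enzyme (final 15 nM) for 15 min at room temperature before substrate addition started the reaction. Fluorescence at 525 nm excitation, 598 nm emission was recorded immediately and after 30 minutes.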
VDR inh = vitamin D3 receptor (human) inhibition | P11473 | VDR-SRC2-3 peptide fluorescence polarization, 2 h | Potency, µM, for inactives: max response, negative = inhibition, usual class: inhibitors | 400,000 compounds, 0.93% hits
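Two reagent solutions held at 4 deg C in the dark were dispensed, compounds pinned at 23 nl, and the mixture incubated 2 h at room temperature. Read-out: fluorescence polarization of VDR–SRC2-3 peptide binding.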
rTrxR1 inhibitor = inhibitors of rat thioredoxin reductase 1. O89049. recombinant rTrxR1, NADPH fluorescence consumption, selenite substrate. Potency, µM (doses to about 114 µM), inactives show top-dose activity change, negative = inhibition, actives largely listed as inhibitors. 390,000 compounds, 1% hits. AID 588453; further: nearly all actives have a fitted effect of over 65% in size
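Rat TrxR1 (90 nM in the dispensed reagent) was pre-reduced with 400 uM NADPH for 5 min at room temperature, then incubated with compound for 15 min. After 400 uM selenite was added, NADPH fluorescence (Ex 340/Em 450 nm) was followed for 8 min.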
* = called active by the depositor; ? = inconclusive; / = no result given; ! = a repeat was not active; [ ] = dose if it differs, or a comment. Compounds with a hit are over-represented: about 3.8% of the library has one in this group of screens. The call rests on the fitted dose curve; in most records, active means well fitted curve in the direction sought with a large enough effect; inconclusive means small, poorly fitted or top-dose-only effect, or another doubt; inactive means no such curve, though single readings can be large; an effect the other way counts as inactive or inconclusive. Unless noted, on the % scale 0 is the no-effect control and ±100 the full control effect; potency means the concentration at half of the fitted maximal effect.

SMILES | KAT2A inh | GLS inh | TrxR1 substrate | Sfp PPTase inh | VDR inh | rTrxR1 inhibitor
COC(=O)c1c(OC)cc2c(c1C)Oc1c(Cl)c(O)c(Cl)c(C)c1C(=O)O2 | ? | / | / | -28% | 40µM* | /
CCOC(=O)c1c(C)[nH]c(C=Nc2ccccc2)c1O | -1% | / | / | 40µM* | / | /
O=C(CN1C(=O)NC2(CCCC2)C1=O)Oc1ccc2ccc(=O)oc2c1 | -7% | 12% | 855% | / | -21% | 79µM*
CS(=O)(=O)Nc1cccc(-c2ccc3ncnc(N4CCOCC4)c3c2)c1 | ? | / | / | 18% | 45µM* | /
S=C1NNC2(NN1)C1CC3CC(C1)CC2C3 | -4% | ? | 9% | -3% | 10% | -8%
O=C(CSc1nnc(C2CCCCC2)n1-c1ccccc1)NCc1ccco1 | 1% | 20% | 13% | 11% | -16% | 13µM*
CN1c2ccccc2C(C)(C)C12C=Nc1c(ccc3ccccc13)O2 (stereo not drawn) | ? | 7% | -2% | -94% | -19% | -9%
COc1ccc(CNc2ccnc(-c3ccc(C(=O)N(C)C)cc3)n2)c(OC)c1 | -9% | / | / | 9% | -7% | /
Cc1cc(C)n2nc(-c3cccnc3)nc2n1 | -1% | -5% | 6%[57.1 µM] | 20% | -7% | 13%[57.1 µM]
O=C(CN1C(=O)c2ccccc2Sc2ncccc21)Nc1cccc(C(F)(F)F)c1 | -2% | 1% | -7% | / | -1% | 1%
O=C(NCCSc1ccc(Cl)cc1)c1ccco1 | -9%[0.501 µM] | -2% | 2% | 4% | -1% | 10%
COc1cccc(CNC(=O)c2cnc3c(-c4ccc(F)cc4)c(C)nn3c2C)c1 | -12% | 13% | -2%[57.1 µM] | / | 7% | -5%[57.1 µM]
CSc1ccc(C2C(C#N)=C(N)Oc3c2ccc(=O)c2c(C)oc(C)c32)cc1 (stereo not drawn) | ? | -13% | -14% | 56µM* | 11% | -71%
OC(CNCc1ccco1)Cn1c2ccc(Br)cc2c2cc(Br)ccc21 (stereo not drawn) | -4% | 10% | 4% | 20µM* | -2% | -1%
Cc1nn2c(-c3ccco3)nnc2c2ccccc12 | / | / | -9% | 5% | -1% | 79µM*
CCN(c1cccc(C(F)(F)F)c1)S(=O)(=O)c1ccc2c(c1)CCN2C(C)=O | -1% | -2% | -4% | 5% | -9% | 0%
COc1cccc(N(C(=O)c2sc(C)nc2C)C(C(=O)NCC2CCCO2)c2ccccc2)c1 (stereo not drawn) | -2% | -10% | 5%[0.0914 µM] | 7% | ? | 11%[57.1 µM]
c1coc(CNC2CCCCC2)c1 | 1% | -6% | 14%[57.1 µM] | ? | 13% | -2%[57.1 µM]
O=C1CC(c2cccc(Br)c2)c2cc3c(cc2N1)CCC3 (stereo not drawn) | -1% | 0% | 7% | -5% | -2% | 7%
O=c1c(C(c2ccccc2)c2c(O)nc3n(c2=O)CCS3)c(O)nc2n1CCS2 | -1% | 15% | -3% | -3% | -4% | 7.1µM*
CCOC(=O)c1sc(NC(C)=O)nc1C | -2% | 9% | 5% | 56µM* | -25% | 12%
O=C(Nc1ccc2[nH]c(=S)sc2c1)c1ccccc1 | 1% | ? | -6% | 50µM* | ? | -37%
Cc1ccc(OCCN2C(=O)S/C(=C\c3ccc(C)o3)C2=O)cc1 | -3% | -7% | -6% | 18µM* | ? | -29%
CN(C1=C(NC(=O)c2ccccc2)C(=O)c2ccccc2C1=O)C1CCS(=O)(=O)C1 (stereo not drawn) | 1% | -2% | -3% | 20µM* | -20% | 50µM*
CCc1cc(=O)oc2cc(OC(=O)CN3C(=O)NC4(CCCC4)C3=O)ccc12 | -8% | -20% | 114%[57.1 µM] | 7% | ? | ?
SMILES | KAT2A inh | GLS inh | TrxR1 substrate | Sfp PPTase inh | VDR inh | rTrxR1 inhibitor
COc1ccc(-n2nc(C(=O)N3CCCC(C)C3)c3c4ccccc4n(C)c3c2=O)cc1Cl (stereo not drawn) | -6% | -18% | 16% | / | 7% | 56%
CC(C)CCn1c(=O)c2ccccc2n2c(=S)[nH]nc12 | -4% | ? | -4%[57.1 µM] | 56µM* | -13% | -45%
CCN1/C(=C/C=C/c2oc3ccc4ccccc4c3[n+]2CC)Oc2ccc3ccccc3c21 | 1% | -12% | -2%[57.1 µM] | 8.9µM* | ? | ?
O=C(CCNc1ccc(F)c(Cl)c1)c1ccco1 | 2% | 22% | 12% | 11% | 7% | ?
Cc1[nH][nH]c(=O)c1C(c1ccc(-c2ccccc2C(=O)O)o1)c1c(C)[nH][nH]c1=O | -11% | ? | -16% | ? | -9% | -24%
CCOC(=O)CN1NC2(CCCCC2)NC1=S | -3% | 58% | 6% | 28µM* | -18% | -4%
N=C1/C(=C\c2ccc(-c3ccc(C(=O)O)cc3)o2)C(=O)N=C2SC=C(c3ccccc3)N12 | -2% | ? | -10% | 32µM* | -8% | ?
O=C(N/C(=C\c1ccco1)C(=O)N1CCOCC1)c1ccco1 | -2% | 5% | 3%[57.1 µM] | 28µM* | 11% | 5%[57.1 µM]
CCC(=O)NCC(c1cccs1)S(=O)(=O)c1ccc(C)cc1 (stereo not drawn) | -5% | 1% | -3% | 7% | 21% | 13%
Cn1c(=O)c2c(ncn2Cc2ccc(Cl)cc2)n(C)c1=O | -23% | -11% | -6% | 1% | -7% | 10%
C#CCn1cc(/C=N/Nc2nc3ccccc3[nH]2)c2ccccc21 | -3% | ? | 8%[57.1 µM] | 11µM* | 10% | 5%[57.1 µM]
Nc1nc(NCCO)nc(N2CCCCCC2)c1[N+](=O)[O-] | 0% | 1% | -9% | 19% | -18% | 6%
O=C(NCCc1ccccc1)C(c1cccs1)N(C(=O)CCl)c1ccc(Cl)cc1 (stereo not drawn) | -7% | 0% | 2% | -14% | ? | 3.2µM*
CN(C)c1ccc(C(=O)/C=C/c2cccnc2)cc1 | 7% | 13% | -11% | 5% | -1% | -7%
c1ccc(CNc2ccnc(-c3ccoc3)n2)cc1 | -4% | / | / | -24% | 79µM* | /
CN1CCC(=NNC(=O)C(=O)Nc2cccc(Br)c2)CC1 | 2% | ? | 5%[57.1 µM] | 12% | 71µM* | -7%[57.1 µM]
O=C(c1cc(-c2ccc(F)cc2)nc2ccccc12)N1CCC1 | -2% | -2% | 7% | / | -3% | 7%
Cc1cc(C2=NNC(=NC3CC3)SC2)c(C)n1Cc1ccco1 | -2% | 3% | 0% | ? | ? | 12%
COc1cc(/C=C2\C(=O)N(c3ccc(NC(C)=O)cc3)N=C2c2ccccc2)ccc1O | 7% | 26% | -8% | 11% | ? | ?

Compound activity deposited in PubChem BioAssay by National Center for Advancing Translational Sciences (NCATS).
